The nature of experiment [1]: stimulators of nuclear beta-catenin in C2C12, primary screen, imaging, WNT3A-conditioned medium, mouse C2C12, NPC library (AID 1117326; in the data active = nuclear beta-catenin stimulation mostly above about 4.2%, no sharp cut-off; inactive = mostly below about 10%; also: reference of the scale not given here). The following applies: stronger effect = higher value.
Experiment [2] can be described thus: stimulators of insulin release from INS-1E, primary screen, cell-based, 5 mM glucose, NPC library (AID 1117329;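 active = compound raises insulin release from rat beta cells at 5 mM glucose, no numeric limit stated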; also: reference of the scale not given here). The settings on record: rat INS-1E insulin secretion, at 10 µM, stronger effect = higher value.
Experiment [3] can be described thus: growth inhibition of GSK3B-pretreated HCT116 cells – cell-based, CellTiter-Glo, 0.2 to 20 µM (AID 1117336). The following applies: HCT116 viability after GSK3B inhibitor, at 20 µM, stronger effect = higher value.
Experiment [4] in a line: inhibition of endothelial tube formation, primary screen, imaging, VEGF stimulated, CD31 staining, tube area, NPC library (AID 1117340;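 active = compound that reduces growth-factor-driven endothelial tube area in a mixed cell culture, no cutoff stated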). The settings on record: VEGF-stimulated ADSC/ECFC co-culture, at 10 µM, stronger effect = higher value.
Experiment [5] in a line: glucagon-like peptide 1 release enhancers, primary assay, NCI-H716 cell line, NPC library (AID 1117341;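 active = compound raises GLP1 secretion from the human gut endocrine cells, with no numeric limit stated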; also: reference of the scale not given here). The settings on record: NCI-H716 cells, at 10 µM, stronger effect = higher value.
Experiment [6] can be described thus: HCT116 colon cancer cell growth inhibition, primary screen, CellTiter-Glo luminescence, NPC library (AID 1117342;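 active = compounds that lower survival of HCT116 colon cancer cells in the luminescence readout, no numeric limit stated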). The following applies: at 20 µM (top of the series).
Experiment [7] in a line: CellTiter-Glo luminescent readout of SW480 viability loss, NPC library primary (AID 1117343;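 active = compounds that lower viability of the colon cancer cells in the luminescence readout, with no numeric limit stated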). The settings on record: CellTiter-Glo luminescence; at 20 µM (top of the series).
The nature of experiment [8]: decreased DLD-1 cellular survival, CellTiter-Glo luminescent readout, NPC compound collection, primary HTS (AID 1117346;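 active = compounds that lower survival of DLD-1 colon cancer cells in the luminescence readout, no cutoff given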). The settings on record: DLD-1 viability, CellTiter-Glo luminescence; at 20 µM (top of the series).

Active and inactive are the calls of the source.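 The calls were made as follows, unless noted: active = compounds lowering colon cancer cell viability after pretreatment blocking the GSK3B kinase; inactive = the rest.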

Take `CCOC(=O)c1ncn2c1CN(C)C(=O)c1c(I)cccc1-2`: the nuclear beta-catenin stimulation was -0.1% (inactive) in experiment [1] (at 10 µM) and -0.1% in experiment [1] (stimulation, at 2 µM). Moreover, the insulin secretion stimulation in experiment [2] is 0.8% (inactive). For the same molecule, the viability decrease in experiment [3] was 3.6% (inactive). Besides, in experiment [4], the tube area decrease was -12.8% (inactive). In experiment [5], the GLP1 secretion stimulation is -0.9% (inactive). The inhibition of viability in experiment [6] is 11.2% (inactive). Also, the viability decrease (inhibition) in experiment [7] was -7.6% (inactive); in experiment [8], -11.3% (inactive).
As to `CC[N+]1(CC)CCC(OC(=O)C(O)(c2ccccc2)c2ccccc2)C1` (configuration not stated), the nuclear beta-catenin stimulation in experiment [1] (at 10 µM) is -0.2% (inactive); in experiment [1] (stimulation, at 2 µM), -1.8%. Moreover, the insulin secretion stimulation in experiment [2] was 3.25% (inactive). Moreover, the viability decrease in experiment [3] is 4.8% (inactive). Further, in experiment [4], the tube area decrease was 1.2% (inactive). Besides, the GLP1 secretion stimulation in experiment [5] was 2.4% (inactive). Besides, the inhibition of viability in experiment [6] is 4.2% (inactive). For the same molecule, the results for the viability decrease (inhibition) in experiment [7] and in experiment [8] were -12.8% (inactive) and -6.4% (inactive), respectively.
As to `CC(C)C(Br)C(=O)NC(N)=O` (configuration not stated), the nuclear beta-catenin stimulation in experiment [1] (at 10 µM) was 0.6% (inactive); in experiment [1] (stimulation, at 2 µM), 1%. In addition, the insulin secretion stimulation in experiment [2] is -0.4% (inactive). The viability decrease in experiment [3] was -0.05% (inactive). In experiment [4], the tube area decrease was 1.7% (inactive). Also, the GLP1 secretion stimulation in experiment [5] was -0.8% (inactive). Also, in experiment [6], the inhibition of viability was -3% (inactive). For the same molecule, the results for the viability decrease (inhibition) in experiment [7] and in experiment [8] were 4.9% (inactive) and 1% (inactive), respectively.
As to `CC(Cc1ccccc1)NC=O` (configuration not stated), the nuclear beta-catenin stimulation is -2.3% (inactive) in experiment [1] (at 10 µM) and -0.1% in experiment [1] (stimulation, at 2 µM). Further, in experiment [2], the insulin secretion stimulation is 1.5% (inactive). Besides, the viability decrease in experiment [3] is -5.7% (inactive). In addition, the tube area decrease in experiment [4] was 1.3% (inactive). In addition, the GLP1 secretion stimulation in experiment [5] is -5.4% (inactive). Further, the inhibition of viability in experiment [6] is 8.8% (inactive). The viability decrease (inhibition) is 16.7% (inactive) in experiment [7] and -4.6% (inactive) in experiment [8].
For the molecule `CCC1(c2ccccc2)CCC(=O)NC1=O` (configuration not stated), the nuclear beta-catenin stimulation in experiment [1] (at 10 µM) was 0.3% (inactive); in experiment [1] (stimulation, at 2 µM), 0.1%. Further, in experiment [2], the insulin secretion stimulation is -2.9% (inactive). The viability decrease in experiment [3] is -12.8% (inactive). Besides, the tube area decrease in experiment [4] is -0.6% (inactive). In addition, in experiment [5], the GLP1 secretion stimulation is 2.8% (inactive). Further, the inhibition of viability in experiment [6] was -2.8% (inactive). In addition, the viability decrease (inhibition) was 49.4% (inactive) in experiment [7] and 6.55% (inactive) in experiment [8].
In the case of `C[C@@]12CCCCC[C@@H](Cc3ccc(O)cc31)[C@H]2N`, the nuclear beta-catenin stimulation was -0.5% (inactive) in experiment [1] (at 10 µM) and 0.1% in experiment [1] (stimulation, at 2 µM). Also, in experiment [2], the insulin secretion stimulation is 11.2% (inactive). Besides, the viability decrease in experiment [3] is -4.1% (inactive). Moreover, the tube area decrease in experiment [4] was 8.5% (inactive). Moreover, the GLP1 secretion stimulation in experiment [5] was -2.3% (inactive). In addition, the inhibition of viability in experiment [6] was 13.4% (inactive). Besides, the viability decrease (inhibition) in experiment [7] is 6.4% (inactive); in experiment [8] it was -12.5% (inactive).
On to `O=C(CCl)c1ccc(Cl)cc1Cl`, for which the nuclear beta-catenin stimulation in experiment [1] (at 10 µM) is 3.3% (active); in experiment [1] (stimulation, at 2 µM), 45.6%. Further, the insulin secretion stimulation in experiment [2] was 4.4% (inactive). The viability decrease in experiment [3] was 66.2% (active). In addition, the tube area decrease in experiment [4] is 104% (active). The GLP1 secretion stimulation in experiment [5] is -6.4% (inactive). Also, in experiment [6], the inhibition of viability was 88.3% (active). For the same molecule, the values for the viability decrease (inhibition) in experiment [7] and in experiment [8] were 91.8% (active) and 64.8% (active), respectively.
`c1cc2c(c(N3CCNCC3)c1)OCCO2`: the nuclear beta-catenin stimulation in experiment [1] (at 10 µM) was -1.4% (inactive); in experiment [1] (stimulation, at 2 µM), 0.7%. Further, the insulin secretion stimulation in experiment [2] is 1.8% (inactive). The viability decrease in experiment [3] is -14.9% (inactive). Besides, the tube area decrease in experiment [4] was -9.4% (inactive). Moreover, the GLP1 secretion stimulation in experiment [5] was -2.6% (inactive). Also, in experiment [6], the inhibition of viability was 3.6% (inactive). The values for the viability decrease (inhibition) in experiment [7] and in experiment [8] were 3.4% (active) and -7.5% (inactive), respectively.

These data come from PubChem BioAssay.
